Bioassay records as filed in PubChem.
This excerpt belongs to a sample that is enriched for hits.
Dicer inh: inhibitors of human Dicer processing of pre-microRNA; 47,000 tested, 6% active; cat-ELCCA pre-miR-21 Dicer processing, chemiluminescence; active compounds read high; z-score at 25 µM; Q9UPY3; in the data active means z-score above about 3, passing the limit was not always enough;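 further: higher signal means more uncleaved substrate so more Dicer inhibition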
A number is an active result; 0 = inactive.

SMILES | Dicer inh
CCOc1ccc(C2Nc3ccccc3-c3cc(C)nn32)cc1 (centres undefined) | 3.2
O=C(O)c1ncc(C(F)(F)F)cc1Cl | 0
CC(C)(C)c1ccc(OC(=O)c2ccco2)cc1 | 0
S=c1ncc(Sc2ncccn2)c(-c2ccc(Cl)cc2)[nH]1 | 0
CCC(C(=O)Nc1ccc(C(F)(F)F)cc1)c1ccccc1 (centres undefined) | 0
Cc1cccc(C)c1NC(=O)C(C)N (centres undefined) | 0
CCOC(=O)c1sc(=S)n(-c2cc(C)ccc2C)c1N | 5.2
CC1CN(c2ccc(Cl)cc2)c2nc3c(c(=O)n(CC(=O)O)c(=O)n3C)n2C1 (centres undefined) | 0
O=C1C(c2cc(Cl)cc(Cl)c2)=C(O)c2ccccc21 | 0
O=C(/C=C/Sc1nc2ccccc2s1)c1ccc(Cl)cc1 | 0
Cc1cc(C(=O)NC(=O)NNc2c(Cl)cncc2Cl)nn1-c1c(Cl)cc(Cl)cc1Cl | 0
CCOCCOC(=O)C1=C(C)NC2=C(C(=O)CC(C)(C)C2)C1c1ccc(CC)cc1 (centres undefined) | 0
COc1cccc(-c2ccc(-c3noc(C)n3)c(OC)n2)c1 | 0
Cc1ccccc1C1=NC(C(F)(F)F)(C(F)(F)F)N=C(N2CCOCC2)O1 | 0
O=C(c1cc2n(n1)C(C(F)(F)F)CC(c1ccc(Br)cc1)N2)N1CCCCC1 (centres undefined) | 0
COC(=O)c1sccc1NC(=O)C(F)(F)F | 0
O=C(CSc1nc2ccccc2nc1N1CCCC1)NCC1CCCO1 (centres undefined) | 0
CCCCSC1=C(C#N)C(=O)NC(c2ccc(OC)c(OC)c2)S1 (centres undefined) | 3.35
O=S(=O)(NCCc1ccccn1)c1ccc(-c2ccccn2)s1 | 0
CCCCc1c(COC)[nH]c(=O)[nH]c1=O | 0
COC(=O)c1cscc1S(=O)(=O)N1CCN(c2coc3ccccc3c2=O)CC1 | 0
CN(C)/C=C/C=C1\N=C(c2ccccc2)OC1=O | 0
CC(C)c1ccc(C(=O)CC2(O)C(=O)Nc3ccccc32)cc1 (centres undefined) | 0
CN(C)c1c(F)cc(/C(N)=N/O)cc1F | 0
COc1ccccc1OCCn1cc(C(=O)O)c2ccccc21 | 0
SMILES | Dicer inh
Cc1cccc(N=Nc2c(O)ccc3ccccc23)c1 | 0
Cc1cc(-c2nnc(CSc3nnc(NC(=O)c4ccccc4F)s3)o2)ccc1[N+](=O)[O-] | 0
CCSC1=C(C#N)C(=O)NC(c2ccc(OC)c(OC)c2)S1 (centres undefined) | 0
OC(C#CCN1CCOCC1)c1cccs1 (centres undefined) | 4
CC(C(=O)NNC(=S)Nc1ccccc1Cl)n1nnc(N2CCOCC2)n1 (centres undefined) | 0
CC12CN3CC(C)(CN(C1)C3c1ccc(Cl)cc1)C2 (centres undefined) | 5.13
Cc1cc(F)ccc1S(=O)(=O)N(C(=O)c1ccncc1)c1ccc2oc(=O)sc2c1 | 6.5
O=C(Nc1csc(C(F)(F)F)c1-c1ccccc1)c1ccco1 | 4.37
CCOC(=O)c1c(C)nn(-c2ccc(C(F)(F)F)cc2)c1C | 0
c1cc(-c2nc3ccccc3o2)cc(-c2nc3ccccc3o2)c1 | 0
Cc1cc(C)n(CC(O)Cn2c(C)c(C)c3ccccc32)n1 (centres undefined) | 0
Cc1ccc(OCCSc2nc(N)cc(N)n2)c(C(C)C)c1 | 4.9
CN(NS(=O)(=O)c1ccc(Cl)c(Cl)c1)c1cccc(F)c1C#N | 3.6
C/C(=C\C#N)NC(=O)c1nccnc1C(=O)O | 4.6
COc1cccc(C2c3c(oc4ccccc4c3=O)C(=O)N2c2nnc(C)s2)c1 (centres undefined) | 0
COC(=O)C1=C(C)NC2=C(C(=O)CCC2)C1c1ccc(C)cc1 (centres undefined) | 0
Cc1onc(-c2ccccc2Cl)c1NC(=O)Nc1cc(C(F)(F)F)cc(C(F)(F)F)c1 | 0
CCc1c(O)nc2n(c1=O)CCS2 | 0
CC(C)OC(=O)c1cccc(C(=O)OC(C)C)n1 | 0
CNC(=S)N/N=C/c1ccccc1O | 0
O=C1Nc2ccccc2/C1=C/c1cnc(-c2ccccc2)[nH]1 | 3.3
COc1ccc(Br)cc1CN1CCN(Cc2ccncc2)CC1 | 0
CCCOC(=O)C1=C(C)NC2=C(C(=O)CCC2)C1c1ccc(C(=O)OC)cc1 (centres undefined) | 0
CC(C)(C)Nc1c([N+](=O)[O-])c(=O)sc2ccccc12 | 0
O=C1C(=O)N(CCCN2CCOCC2)C(c2ccccc2)/C1=C(\O)c1ccccc1 (centres undefined) | 0
SMILES | Dicer inh
CCOC(=O)CSc1nc2sc3c(c2c(=O)n1-c1ccc(OC)cc1)CCC3 | 0
CCOC(=O)C1(CC)CC(C)(c2csc(Nc3ccccc3Cl)n2)OC1=O (centres undefined) | 0
Cc1ccc(C(=O)O)c2c1NC(c1ccc(Cl)cc1)C1CC=CC21 (centres undefined) | 0
COc1cc(Cl)c(NC(=O)c2cc(Cl)cc(Cl)c2)c(Cl)c1 | 0
CC1(C)NC(=O)N(CC(O)COc2ccc(Br)cc2)C1=O (centres undefined) | 3.1
O=C(O)c1ccccc1C(=O)OCCO | 0
Cc1ccc(-c2noc(COc3ccc(Cl)cc3)n2)cc1 | 0
O/N=C/c1ccc(C#Cc2ccccc2)cc1 | 0
Cc1cc(C)c2c(n1)sc1c(=O)n(Cc3ccccc3Cl)cnc12 | 0
Cc1cc(=O)n2ncnc2n1CC(=O)N/N=C/c1ccc(Cl)cc1 | 0
O=C(NC(Cc1ccccc1)C(=O)O)c1ccc(C(=O)NC(Cc2ccccc2)C(=O)O)cc1 (centres undefined) | 0
O=C1CCC(=O)N1c1ccc(-c2nc3ccccc3c(=O)o2)cc1 | 0
Cc1cc(=O)n(-c2ccc(Cl)c(Cl)c2)[nH]1 | 0
CC1(C)CC(=O)C2=C(C1)c1c(ccc3ccccc13)NC2c1ccc(O)cc1 (centres undefined) | 0
COc1cccc(N2C(=O)CC(Sc3nc4ccccc4s3)C2=O)c1 (centres undefined) | 0
O=C(CSc1ccccc1)Nc1ncn[nH]1 | 0
O=C(CSc1nc2ccccc2nc1N1CCCC1)N1CCCC1 | 0
CN1CCN(S(=O)(=O)c2ccc3ccccc3c2)CC1 | 0
O=C(Cn1nc(C(F)(F)F)c2c1CCC2)Nc1cccc(Cl)c1 | 0
Nc1ccc(-c2nc3c(ccc4ccccc43)[nH]2)cc1 | 23
COc1cccc(CN2CCN(Cc3cc(Br)ccc3O)CC2)c1OC | 3.8
CC(C)(C)c1nc2sc3c(c2c(=O)[nH]1)CCCC3 | 5.3
C#CCOC(=O)Nc1ccc(OCCOC)nc1 | 0
S=C(N/N=C/c1c[nH]c2ccccc12)NC1CC1 | 0
COc1cc(C2N3CC4(C)CN2CC(C)(C3)C4)ccc1O (centres undefined) | 0
SMILES | Dicer inh
O=C(O)C1C2C=CC(O2)C1C(=O)NCc1cccnc1 (centres undefined) | 0
COC(=O)c1ccc2c(c1)C1C=CCC1[C@@H](c1ccc(C(=O)O)cc1)N2 (some centres undefined) | 0
N#Cc1c(C(F)(F)F)cc(-c2cccs2)nc1Sc1ccc(Cl)cc1 | 0
Cn1c(=O)n(CC(=O)O)c(=O)c2c1nc1n2CCCN1c1ccc(Cl)cc1 | 3
CC12C=CC(O1)C1C(=O)N(c3ccc(C(=O)O)cc3)C(=O)C12 (centres undefined) | 0
CCc1ccc(C2CC(c3cccc(C)c3)n3nc(N)nc3N2)cc1 (centres undefined) | 0
CC(=O)Oc1ccc(C2C(C(=O)OC3CCCC3)=C(C)NC3=C2C(=O)CC(c2cccs2)C3)cc1 (centres undefined) | 0
COC(=O)/C=C1\S/C(=N\c2ccccn2)N(c2cccc(SC)c2)C1=O | 0
Cc1ccc(NC(=O)NN2CC(=O)N(c3ccc(Cl)cc3)CC2=O)cc1 | 0
Cc1nn2c3c(cnc2c1-c1ccc(F)cc1)C(=O)CC(c1cccs1)C3 (centres undefined) | 4.2
COC(=O)c1cc(NS(=O)(=O)c2ccc(F)cc2)cc(C(=O)OC)c1 | 0
O=[N+]([O-])c1cc(S(=O)(=O)NCc2ccco2)ccc1N/N=C/c1cccnc1 | 0
COCCN1C(=O)C(=O)/C(=C(\O)c2ccc(C)cc2)C12C(=O)N(C)c1ccccc12 (centres undefined) | 0
CN(C)/C=C/C(=O)c1ccc(C#Cc2ccccc2)s1 | 0
O=[N+]([O-])c1ccsc1Sc1ccc(C(F)(F)F)cn1 | 0
CCOC(=O)c1c(C)n(-c2ccc(OC)cc2)c2ccc(O)cc12 | 4.7
Cc1cc2ncc(-c3ccnc(SCc4c(Cl)cccc4Cl)n3)c(C)n2n1 | 24
CC1(C)CC(=O)c2cnn(-c3nc4ccccc4[nH]3)c2C1 | 0
